Reference: PubChem BioAssay (NCI)
The panel holds about 83,000 compounds, 20% with a hit somewhere; the sample as a whole holds those more often.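 Percent growth is the endpoint: 0 to 100 indicates growth inhibition (40 means 60% inhibition), 0 means no net growth, and negative values indicate cell death.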 Active and inactive are the calls of the source. Rule for the calls: active = growth percent below 10; inactive = the rest.

Legend:
Assay in all cases: NCI-60 one-dose screen, 48 h (100 = growth as untreated, 0 = no growth, -100 = all killed)
T-47D breast = tested on: T-47D breast
BT-549 breast = tested on: BT-549 breast
MDA-MB-435 melanoma = tested on: MDA-MB-435 melanoma
SW-620 colon = tested on: SW-620 colon
MCF7 breast = tested on: MCF7 breast
HCT-116 colon = tested on: HCT-116 colon
HCC-2998 colon = tested on: HCC-2998 colon
KM12 colon = tested on: KM12 colon
MDA-MB-468 breast = tested on: MDA-MB-468 breast

Measured: growth

O=C(CSc1nnc(-c2ccc(-c3nc4ccc(Cl)cc4[nH]3)cc2)o1)Nc1ccc(Br)cc1
active: BT-549 breast; 10 µM unless noted -1.46% | HCT-116 colon; 10 µM unless noted 8.26%
inactive: T-47D breast; 10 µM unless noted 41.4% | MDA-MB-435 melanoma; 10 µM unless noted 28.6% | SW-620 colon; 10 µM unless noted 17.9% | MCF7 breast; 10 µM unless noted 20.4% | HCC-2998 colon; 10 µM unless noted 76.9% | KM12 colon; 10 µM unless noted 18.9%

CC/C(=C(/c1ccc(O)cc1)c1ccc(OCCN(C)C(=O)CCOCCNC(=O)Cc2ccc3c(c2)CN([C@@H]2CCC(=O)NC2=O)C3=O)cc1)c1ccccc1
active: BT-549 breast; 1 µM -12.9% | BT-549 breast; 10 µM -25.9% | MDA-MB-468 breast; 1 µM -2.35% | MDA-MB-468 breast; 10 µM -18.2%
inactive: T-47D breast; 1 µM 20.9% | T-47D breast; 10 µM 25% | MDA-MB-435 melanoma; 1 µM 104% | MDA-MB-435 melanoma; 10 µM 85% | SW-620 colon; 1 µM 70.6% | SW-620 colon; 10 µM 36% | MCF7 breast; 1 µM 34.7% | MCF7 breast; 10 µM 31.5% | HCT-116 colon; 1 µM 100% | HCT-116 colon; 10 µM 92.4% | HCC-2998 colon; 1 µM 97.3% | HCC-2998 colon; 10 µM 78.3% | KM12 colon; 1 µM 95.3% | KM12 colon; 10 µM 66.7%

C[C@H]1[C@@H](CC(=O)N[C@@H](Cc2coc3ccccc23)B(O)O)O[C@@H]2OC3(C)CC[C@H]4[C@H](C)CC[C@@H]1[C@@]24O3
inactive: T-47D breast; 10 µM unless noted 27.1% | MCF7 breast; 10 µM unless noted 24.4%
active: BT-549 breast; 10 µM unless noted -72.8% | MDA-MB-435 melanoma; 10 µM unless noted -75.8% | SW-620 colon; 10 µM unless noted 3.32% | HCT-116 colon; 10 µM unless noted -56.6% | HCC-2998 colon; 10 µM unless noted -83.1% | KM12 colon; 10 µM unless noted 0.198%

CC/C(=C(/c1ccc(O)cc1)c1ccc(OCCN(C)C(=O)COCCOCCNC(=O)c2ccc3c(c2)CN([C@@H]2CCC(=O)NC2=O)C3=O)cc1)c1ccccc1
active: BT-549 breast; 1 µM 5.04% | MDA-MB-468 breast; 1 µM 5.9% | MDA-MB-468 breast; 10 µM -23.9%
inactive: T-47D breast; 1 µM 28.6% | T-47D breast; 10 µM 33.4% | BT-549 breast; 10 µM 43.1% | MDA-MB-435 melanoma; 1 µM 101% | MDA-MB-435 melanoma; 10 µM 97% | SW-620 colon; 1 µM 81.5% | SW-620 colon; 10 µM 60.6% | MCF7 breast; 1 µM 26.3% | MCF7 breast; 10 µM 18.9% | HCT-116 colon; 1 µM 97.9% | HCT-116 colon; 10 µM 102% | HCC-2998 colon; 1 µM 97.6% | HCC-2998 colon; 10 µM 82.8% | KM12 colon; 1 µM 98.9% | KM12 colon; 10 µM 95.5%

CCCCCCCCc1ccc(C(=O)Nc2ccc(C)c(OP(=O)(O)O)c2)cc1
inactive: T-47D breast; 10 µM unless noted 90% | BT-549 breast; 10 µM unless noted 88.9% | MDA-MB-435 melanoma; 10 µM unless noted 102% | SW-620 colon; 10 µM unless noted 103% | MCF7 breast; 10 µM unless noted 88.3% | HCT-116 colon; 10 µM unless noted 106% | HCC-2998 colon; 10 µM unless noted 125% | KM12 colon; 10 µM unless noted 95.5%

Cn1cc(-c2cc(N)n3nc(-c4c[nH]c5ccccc45)cc3n2)c2ccccc21
active: T-47D breast; 10 µM unless noted -56.6% | BT-549 breast; 10 µM unless noted -92.5% | MDA-MB-435 melanoma; 10 µM unless noted -80.6% | SW-620 colon; 10 µM unless noted -87.1% | MCF7 breast; 10 µM unless noted -77.3% | HCT-116 colon; 10 µM unless noted -88% | HCC-2998 colon; 10 µM unless noted -77.1% | KM12 colon; 10 µM unless noted -80%

CC1CCc2c(sc3nc(SCC(=O)c4cccc([N+](=O)[O-])c4)n(-c4ccccc4)c(=O)c23)C1 (stereo not drawn)
inactive: T-47D breast; 10 µM unless noted 86.8% | BT-549 breast; 10 µM unless noted 94.5% | MDA-MB-435 melanoma; 10 µM unless noted 90.8% | SW-620 colon; 10 µM unless noted 71.1% | MCF7 breast; 10 µM unless noted 86.5% | HCT-116 colon; 10 µM unless noted 25% | HCC-2998 colon; 10 µM unless noted 105% | KM12 colon; 10 µM unless noted 93.5%

C[C@H](NC(=O)c1ccc2c(-c3ccc(C(F)(F)F)cc3)cccc2c1)c1ccccn1
inactive: T-47D breast; 10 µM unless noted 18% | BT-549 breast; 10 µM unless noted 54.3% | MDA-MB-435 melanoma; 10 µM unless noted 56% | SW-620 colon; 10 µM unless noted 68.1% | MCF7 breast; 10 µM unless noted 26% | HCT-116 colon; 10 µM unless noted 35.4% | HCC-2998 colon; 10 µM unless noted 49.9% | KM12 colon; 10 µM unless noted 47.5%

CN(C)c1nc(NCCNS(=O)(=O)c2ccc(C(=O)/C=C/c3ccc(C(F)(F)F)cc3)cc2)nc(N2CCOCC2)n1
active: T-47D breast; 10 µM unless noted -61.2% | BT-549 breast; 10 µM unless noted -20.8% | MDA-MB-435 melanoma; 10 µM unless noted -59.4% | SW-620 colon; 10 µM unless noted -76.7% | MCF7 breast; 10 µM unless noted -84.5% | HCT-116 colon; 10 µM unless noted -91.4% | HCC-2998 colon; 10 µM unless noted -97.6% | KM12 colon; 10 µM unless noted -80.7%

COc1cc(CNC(=O)C[C@H](C)CCC=C(C)C)ccc1OCc1cn(-c2ccc(Cl)c(Cl)c2)nn1
inactive: T-47D breast; 10 µM unless noted 33.6% | BT-549 breast; 10 µM unless noted 71.7% | MDA-MB-435 melanoma; 10 µM unless noted 91.3% | SW-620 colon; 10 µM unless noted 29.9% | MCF7 breast; 10 µM unless noted 49.6% | HCT-116 colon; 10 µM unless noted 29.8% | HCC-2998 colon; 10 µM unless noted 93.5% | KM12 colon; 10 µM unless noted 82.7%

COc1cc(/C=N/NC(=O)c2ccc(OCc3nc4ccc(Cl)cc4[nH]3)cc2)cc(OC)c1OC
inactive: BT-549 breast; 10 µM unless noted 22.9% | MDA-MB-435 melanoma; 10 µM unless noted 37.7% | SW-620 colon; 10 µM unless noted 40.8% | MCF7 breast; 10 µM unless noted 18.3% | HCT-116 colon; 10 µM unless noted 22.8% | HCC-2998 colon; 10 µM unless noted 61.2% | KM12 colon; 10 µM unless noted 43.3%
active: T-47D breast; 10 µM unless noted 7.17%
